The values below come from PubChem BioAssay (Tox21).

Records with an inconclusive call do not appear. Entries that show only a call come without a potency. Unmarked numbers belong to inactive results. Active and inactive are the calls of the source. The call rests on the fitted dose curve.

For this assay, the target named is Beta-2 adrenergic receptor (Homo sapiens) (UniProt P07550). Briefly: Adrenergic beta2 receptor (ADRB2) small molecule antagonists, cell-based qHTS assay (AID 1963592). Further: nearly all actives have a fitted effect of over 50% in size. Conditions: CHO-ADRB2 cells, isoproterenol-stimulated cAMP HTRF ratio, 0.5 h; series mostly up to 92.4 µM. From the text: U.S. Tox21 Program National Center for Advancing Translational Sciences [NCATS] Division of Preclinical Innovation [DPI] U.S. Environmental Protection Agency [EPA] National Institutes of Environmental Health Sciences [NIEHS] National Toxicology Program [NTP] U.S. Food and Drug Administration [FDA] Tox21 Assay Overview: Beta adrenergic receptors (Beta-ARs) belong to the G-protein coupled receptor (GPCR) superfamily, includes three subtypes - beta1, beta2, and beta3. Beta1-AR is the predominant receptor subtype expressed in the heart, and beta2-AR is expressed in the kidney, lung, blood vessel and in the heart, and beta3 is found in the adipocytes. Beta1 and 2 ARs couple to Gs protein and elevate cyclic adenosine mono phosphate (cAMP), which activates protein kinase A and leads to the downstream signaling responsible for the physiological actions. Beta-AR agonists or antagonists are the most prescribed therapeutic agents for heart failure and asthma, and these were one of the first target receptors for the rational drug design. Tox21 10K compound library was screened using the cAMP-Gs dynamic assay (Cisbio Bioassays, Shelton, CT) to identify agonists/antagonists of the Gs-coupled human adrenergic, beta2 receptor (ADRB2) in the CHO-ADRB2 cell line (Codex BioSolutions, Inc. Gaithersburg, MD), which stably over-expresses ADRB2. The principle of cAMP-Gs dynamic assay is based on HTRF technology, which facilitates the fluorescence resonance energy transfer (FRET) between donor Europium cryptate and acceptor d2-labeled cAMP. The cAMP generated within cells competes with the red acceptor, d2-labled cAMP, for binding to the monoclonal anti-cAMP-cryptate (Europium donor). An increase in intracellular cAMP leads to the disruption of FRET signal, and the signal is inversely proportional to the cAMP concentration. Propranolol HCl (Sigma-Aldrich, St. Louis, MO) was used as a positive control in the screening.
Chain of Beta-2 adrenergic receptor (Homo sapiens) (P07550 whole entry, looked up): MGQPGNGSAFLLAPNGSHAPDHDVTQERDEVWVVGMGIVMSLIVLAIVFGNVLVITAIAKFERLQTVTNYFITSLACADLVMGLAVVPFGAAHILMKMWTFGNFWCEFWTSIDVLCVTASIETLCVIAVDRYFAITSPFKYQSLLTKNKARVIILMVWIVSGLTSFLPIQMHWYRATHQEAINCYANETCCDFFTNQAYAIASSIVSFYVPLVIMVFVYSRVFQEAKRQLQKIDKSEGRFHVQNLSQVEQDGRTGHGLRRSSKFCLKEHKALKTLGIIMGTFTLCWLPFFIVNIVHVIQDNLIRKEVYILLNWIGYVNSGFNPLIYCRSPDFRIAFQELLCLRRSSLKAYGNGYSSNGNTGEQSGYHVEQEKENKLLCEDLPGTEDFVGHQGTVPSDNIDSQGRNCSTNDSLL
Tox21 Assay Protocol Summary: CHO-ADRB2 cells were dispensed at 1,000/well in 4uL assay medium into white/solid 1536-well plates (Greiner Bio-One North America Inc., Monroe, NC) using a Multidrop Combi dispenser (ThermoFisher Scientific, Waltham, MA). The assay plates were incubated at 37C and 5% CO2 for an overnight (18-20hr). Then positive control and test compounds dissolved in DMSO were transferred to the assay plates at 23nL using a Pintool station (Wako, San Diego, CA). Following the compound and positive control transfer, 1uL agonist-stimulation mix containing 1nM Isoproterenol HCl, 100uM IBMX and 25uM Ro-20-1724 was added to each well of the assay plates using BioRAPTR Flying Reagent Dispenser (FRD, Beckman Coulter, Brea, CA). The assay plates were incubated at room temperature for 0.5hr. Then 2.5ul each d2-labled cAMP and anti-cAMP-cryptate solutions were added separately to each well of the assay plates using an FRD and the assay plates were incubated at room temperature for 1hr. The fluorescence signal was measured at two different wavelengths (665nm and 615nm) using an Envision plate reader (Perkin Elmer, Shelton, CT). Data were expressed as the ratio of 665 nm/615 nm.
Regarding `COc1cc2[nH]c(=O)[nH]c(=O)c2cc1OC`, the Potency result was “inactive”.
The same measure, in the same setting: the value for `CCCCCCCCCCCCCCCCCCO` was “inactive”.
On the same count and under the same terms, the entry for `C[C@@H]1C[C@H]2[C@@H]3CCC4=CC(=O)C=C[C@]4(C)[C@@]3(F)[C@@H](O)C[C@]2(C)[C@@]1(O)C(=O)COP(=O)(O)O` is “inactive”; for `CNc1c2c(nn1C)CCCC2` it is “inactive”; for `O=C1Nc2cc(Cl)ccc2Oc2ccccc21` it is “inactive”.
Turning to `C1COC(NC(C2CC2)C2CC2)=N1`, the Potency result was “inactive”.
Same read-out and setting: the entry for `COc1ccc([C@@H]2Sc3ccccc3NC(=O)[C@@H]2O)cc1` is “inactive”; for `CC(C)(C)N` it is “inactive”; for `CCCCOc1cc(C(=O)NCCN(CC)CC)c2ccccc2n1` it is “inactive”.
Consider `O=C(CCN1CCN2CCCC2C1)N1c2ccccc2Sc2ccc(Cl)cc21` (stereo not given), for which the activity change, negative = inhibition was 0.603% [at 19 µM].
As to `COC(=O)c1ccccc1Cl`, the Potency result is “inactive”.
Turning to `O=C(O)c1ccccc1NCCc1ccccc1`, the Potency result is “inactive”.
As to `Cc1c(F)cc2c(=O)c(C(=O)O)cn3c2c1CCC3C` (stereo not given), the Potency entry was “inactive”.
As for `CC1(C)[C@H]2CC[C@]1(C)C(=O)C2`, the Potency result was “inactive”.
The same measure, in the same setting: the value for `CCn1c2ccccc2c2cc([N+](=O)[O-])ccc21` was “inactive”.
The same measure, in the same setting: the value for `Cc1cc(SC2=C(O)C[C@@](CCc3ccc(N)cc3)(C(C)C)OC2=O)c(C(C)(C)C)cc1CO` was “inactive”; that for `CCCCCCCCCCCCCC[n+]1ccccc1` was “inactive”.
Same read-out and setting: the entry for `C#CC(O)CCCCC` (stereo not given) is “inactive”; for `Cc1c(C(=O)NCCO)[n+](=O)c2ccccc2n1[O-]` it is “inactive”.
Take `CCN(CC)CCNc1ccc(CNC=O)c2sc3ccc(OC)cc3c(=O)c12`: the Potency entry was “inactive”.
The same measure, in the same setting: the entry for `COC(=O)NN` is “inactive”; for `NNc1nnc(NN)c2ccccc12` it is “inactive”.
Same read-out and setting: the value for `OCCN(CCO)CCN(CCO)CCO` was “inactive”.
On the same count and under the same terms, the value for `CCCCCCOC(=O)CCC` was “inactive”.
For `CCCCS`, the Potency entry was “inactive”.
The same measure, in the same setting: the entry for `c1ccc(SSc2ccccc2)cc1` is “inactive”; for `Nc1cc(S(=O)(=O)O)ccc1O` it is “inactive”; for `CCCCCCCCCCCCc1ccc(O)cc1` it is “inactive”.
On the same count and under the same terms, the entry for `CCOC(=O)/C=C/C(=O)O` is “inactive”.
On the same count and under the same terms, the entry for `O=c1c(O)c(O)c1=O` is “inactive”; for `CCCCCCCCCCCCOC(=O)c1ccc(O)cc1` it is “inactive”.
Turning to `CC(C)=CCC[C@H](C)CCO`, the Potency result was “inactive”.
The same measure, in the same setting: the value for `O=C(CCBr)N1CCN(C(=O)CCBr)CC1` was “inactive”; that for `CCCCCCCCCCC(=O)O` was “inactive”; that for `CCOC(=O)Cc1cccc2ccccc12` was “inactive”.
For the compound `CCC1(C)C(=O)N(Cl)C(=O)N1Cl` (stereo not given), the Potency result was “inactive”.
For `O=C(O)c1cccc(Oc2ccccc2)c1`, the Potency result is “inactive”.
Turning to `CCCCCCCCCCCCCCCCC(=O)O`, the Potency result is “inactive”.
Consider `CN1CCN(c2cc3c(cc2F)c(=O)c(C(=O)O)cn3-c2ccc(F)cc2)CC1`, for which the Potency result was “inactive”.
For the compound `c1cnc2c(n1)CCCC2`, the Potency entry is “inactive”.
